Test results: ChEMBL document CHEMBL3433997, “St. Jude Leishmania screening dataset” (2016)

Tests used:
Format in all cases: functional
[1] = target: Solute carrier family 2, facilitated glucose transporter member 1 (Homo sapiens) (UniProt P11166); experiment: ST_JUDE_LEISH: Cytotoxicity at 2uM final concentration against transgenic Leishmania Mexicana promastigotes LmGLUT1 that are glucose transport deficient and complemented with the human glucose transporter GLUT1. Activity is measured by DNA content using SYBR green in vitro
Sequence of Solute carrier family 2, facilitated glucose transporter member 1 (Homo sapiens) (P11166 whole entry): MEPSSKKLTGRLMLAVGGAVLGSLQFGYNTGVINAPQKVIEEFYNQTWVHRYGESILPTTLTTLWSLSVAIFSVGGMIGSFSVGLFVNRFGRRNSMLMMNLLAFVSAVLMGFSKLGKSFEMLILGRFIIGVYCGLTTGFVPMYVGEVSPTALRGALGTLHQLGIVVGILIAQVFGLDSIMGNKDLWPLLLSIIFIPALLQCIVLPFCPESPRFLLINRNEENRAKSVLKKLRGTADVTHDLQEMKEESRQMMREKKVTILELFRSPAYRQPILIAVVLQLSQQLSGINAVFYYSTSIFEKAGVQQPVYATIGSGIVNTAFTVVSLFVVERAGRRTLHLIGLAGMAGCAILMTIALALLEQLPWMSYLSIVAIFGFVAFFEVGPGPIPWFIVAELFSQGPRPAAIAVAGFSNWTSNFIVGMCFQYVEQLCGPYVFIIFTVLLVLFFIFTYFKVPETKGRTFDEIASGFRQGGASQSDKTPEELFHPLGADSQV

[2] = target: Hexose transporter 1 (Plasmodium falciparum) (UniProt O97467); experiment: ST_JUDE_LEISH: Cytotoxicity at 2uM final concentration against transgenic Leishmania Mexicana promastigotes LmPfHT that are glucose transport deficient and complemented with the Plasmodium falciparum hexose transporter. Activity is measured by DNA content using SYBR green in vitro
[3] = target: Glucose transporter (Leishmania mexicana) (UniProt O61059); experiment: ST_JUDE_LEISH: Cytotoxicity at 2uM final concentration against transgenic Leishmania Mexicana promastigotes LmGT2 that are glucose transport deficient and complemented with the L. Mexicana glucose transporter 2. Activity is measured by DNA content using SYBR green in vitro

| Compound | inhibition [1] [%] | inhibition [2] [%] | inhibition [3] [%] |
| --- | --- | --- | --- |
| COc1ccc(F)cc1-c1ccccc1CNC(=O)c1cnn(-c2ccc([N+](=O)[O-])cc2)c1C(F)(F)F | 2.16 | 2.84 | 4.07 |
| N=C(N)NC(=O)Nc1cc(F)c(Cl)c(Br)c1 | 3.49 | 4.05 | -2.83 |
| COc1ccc(-n2nc(C)c3c2NC(=O)CC3c2ccccc2OCc2ccccc2F)cc1 (stereo unspecified) | 11.7 | 11.4 | 9.27 |
| O=S(=O)(Nc1ccc(CCN2CCC(N3CCCCC3)CC2)cc1)c1ccccc1C(F)(F)F | 13.5 | 13.4 | 11.3 |
| CCn1ccc2c(N3CCCCS3(=O)=O)cc(C(=O)N[C@@H](Cc3ccccc3)[C@H](O)CNC(C)(C)c3cccc(C(F)(F)F)c3)cc21 | 0.44 | -1.1 | -1.56 |
| CC(C)(CNCc1ccccc1)c1nc(-c2ccc(Cl)c(O)c2)c(-c2ccncc2)[nH]1 | 4.28 | 4.73 | 3.53 |
| CC(C)CN1CCCN(Cc2cccc(NC(=O)c3ccc(Cl)c(Cl)c3)c2)CC1 | 10.4 | 10.2 | 4.5 |
| CCC(CC)CN1C(=O)C(C)(c2ccccc2)N=C1N (stereo unspecified) | -1.13 | -0.03 | -1.23 |
| O=C(c1cnn(-c2ccccc2)c1C(F)(F)F)N1CCN(c2ccnc3cc(Cl)ccc23)CC1 | 1.81 | 1.39 | 2.15 |
| Cc1cc(N/N=C/c2ccccc2[N+](=O)[O-])c2ccc(F)cc2n1 | 2.1 | 4.11 | 1.62 |
| O=C(c1ccccc1)N1COCC(CCN2CCC(N3CCCC3)CC2)(c2ccc(Cl)c(Cl)c2)C1 (stereo unspecified) | 2.71 | -0.49 | 2.59 |
| CN(C)CC(O)COc1ccc(Nc2ncc([N+](=O)[O-])c(Nc3ccccc3O)n2)cc1 (stereo unspecified) | 2.66 | 3.7 | 1.45 |
